Results published in PubChem BioAssay (Tox21).
Inconclusive results are not listed. The source made the active and inactive calls. Unless noted, calls follow the shape of the dose curve; as a rule, active = well fitted curve in the direction sought with a large enough effect in the repeat runs; inconclusive = weak or mixed curves; inactive = no such curve, though single readings can be large; an effect the other way counts as inactive or inconclusive.

Tests used:
[1] = qHTS assay to identify small molecule agonists of the estrogen receptor alpha (ER-alpha) signaling pathway in the presence of an antagonist - cell viability counter screen (AID 1259386);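 also: series mostly up to about 92 µM; cells exposed to compounds for 22 h at 37 °C before the viability read; nearly all actives have a fitted effect of over 30% in size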
Summary of the method: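 Fluorescent CellTiter-Fluor viability signal from VM7Luc4E2 cells, with the reagent added during the final hour of a 22hr compound exposure at 37C in the presence of 10.0nM ICI-182,780.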

[2] = biological target: Progesterone receptor (Homo sapiens) (UniProt P06401); experiment: qHTS assay to identify small molecule agonists of the progesterone receptor (PR) signaling pathway (AID 1346784; calls by dose curve; also: nearly all actives have a fitted effect of over 30% in size)
Summary of the method: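 PR-UAS-bla HEK 293T cells carrying a UAS-driven beta-lactamase reporter were seeded in medium with 2% charcoal-stripped FBS, preincubated 6 hr at 37C, then exposed to compounds in DMSO for 16 hr; agonism was read by LiveBLAzer B/G FRET fluorescence.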

[3] = biological target: Progesterone receptor (Homo sapiens) (UniProt P06401); experiment: qHTS assay to identify small molecule antagonists of the progesterone receptor (PR) signaling pathway (AID 1346795; active = well fitted inhibition curve with a large enough effect in the signal ratio in the repeat runs, not every such curve was filed as active; the % refers to the signal ratio)
Summary of the method: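 PR-UAS-bla HEK293T cells carrying a UAS-driven beta-lactamase reporter were plated in medium with 2% charcoal-stripped FBS and rested 6 hr at 37C. Compounds were added with 1 nM R5020 (final) for 16 hr, then FRET substrate loaded 2 hr at room temperature.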

[4] = qHTS assay to identify small molecule antagonists of the progesterone receptor (PR) signaling pathway - cell viability counter screen (AID 1346798); also: series mostly up to about 92 µM; nearly all actives have a fitted effect of over 50% in size
Summary of the method: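 PR-UAS-bla HEK293T cells in medium with 2% charcoal-stripped FBS were treated with compounds plus R5020 for 16 hr at 37C. Cell viability was then read by CellTiter-Glo luminescence after 30 min at room temperature in the same wells.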

[5] = qHTS assay to identify small molecule agonists of the progesterone receptor (PR) signaling pathway - cell viability counter screen (AID 1346799; calls by dose curve; also: nearly all actives have a fitted effect of over 45% in size)
Summary of the method: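 PR-UAS-bla HEK293T cells, 3,000 per well in medium with 2% charcoal-stripped FBS, were preincubated 6 hr at 37C, then exposed to compounds for 16 hr; viability was read as CellTiter-Glo luminescence after 30 min at room temperature.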

[6] = qHTS assay to identify small molecule antagonists of the TGF-beta/Smad signaling pathway - cell viability counter screen (AID 1346824); also: nearly all actives have a fitted effect of over 50% in size
Summary of the method: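 SBE-bla HEK 293T cells, incubated overnight, then compound plus 0.25 ng/mL TGF-beta1 (stock added) for 5 hr at 37 C. Viability was read in the same wells by CellTiter-Glo luminescence after 30 min at room temperature.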

[7] = qHTS assay to identify small molecule agonists of the TGF-beta/Smad signaling pathway - cell viability counter screen (AID 1346829); also: top concentration of the series differs between compounds; nearly all actives have a fitted effect of over 45% in size
Summary of the method: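 HEK 293T SBE-bla line, 5 hr compound exposure at 37 C, multiplexed CellTiter-Glo viability read by luminescence.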

[8] = qHTS assay to identify small molecule agonists of the TGF-beta/Smad signaling pathway (AID 1346859; active = well fitted activation curve with a large enough effect in the signal ratio in the repeat runs, not every such curve was filed as active; the % refers to the signal ratio; also: series mostly up to about 77 µM)
Summary of the method: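 HEK 293T cells stably carrying a beta-lactamase reporter driven by the Smad binding element were seeded overnight, exposed to DMSO-dissolved compounds for 5 hr at 37 C, 5% CO2, then loaded with FRET substrate for 2 hr at room temperature.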

[9] = biological target: Thyrotropin-releasing hormone receptor (Homo sapiens) (UniProt P34981); experiment: qHTS assay to identify small molecule antagonists of the thyrotropin-releasing hormone receptor (TRHR) signaling pathway (AID 1346877; active = well fitted inhibition curve with a large enough effect in the repeat runs, not every such curve was filed as active; also: series mostly up to about 51 µM)
Summary of the method: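 In this cell-based calcium flux format, HEK293 cells expressing TRHR received test compound for 5 min before the agonist TRH (1 nM final). Dye loading lasted 2 h at 37 °C.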

[10] = biological target: Thyrotropin-releasing hormone receptor (Homo sapiens) (UniProt P34981); experiment: qHTS assay to identify small molecule agonists of the thyrotropin-releasing hormone receptor (TRHR) signaling pathway (AID 1346891; calls by dose curve; also: series mostly up to about 58 µM)
Summary of the method: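 TRHR-expressing HEK293 cells were plated 18 h at 37 °C/5% CO2, loaded with calcium dye 2 h at 37 °C, then given compound in DMSO; fluorescence was read kinetically for 3 min at 1 s intervals.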

[11] = Human pregnane X receptor (PXR) small molecule agonists, qHTS cell viability counter screen (AID 1346977); also: nearly all actives have a fitted effect of over 50% in size
Summary of the method: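 PXR-Luc HepG2 cells in medium with 5% charcoal-stripped FBS were pre-incubated 5hr, then exposed to compounds for 24hr at 37C. Viability was read in the same wells by CellTiter-Fluor fluorescence, reagent added after 23hr with a 1hr incubation.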

[12] = Caspase-3/7 induction in HepG2 cells by small molecules, qHTS assay (AID 1346978); also: nearly all actives have a fitted effect of over 15% in size
Summary of the method: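 Wild-type HepG2 cells, 2,000/well, settled 5 hr at 37 C and 5% CO2, then compound-treated for 17 hr; caspase-3/7 activity read by luminescent Caspase-Glo 3/7 after 30 min at room temperature.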

[13] = Caspase-3/7 induction in CHO-K1 cells by small molecules, qHTS cell viability counter screen (AID 1346979); also: nearly all actives have a fitted effect of over 35% in size
Summary of the method: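 Wild-type CHO-K1 cells were seeded at 1,500 per well, rested 5hr at 37 C, then exposed to compounds in DMSO. After 16hr, CellTiter-Fluor reagent was added and fluorescence read 1hr later as the viability measure.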

[14] = Caspase-3/7 induction in CHO-K1 cells by small molecules, qHTS assay (AID 1346980); also: nearly all actives have a fitted effect of over 15% in size
Summary of the method: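 Wild-type CHO-K1 cells exposed to compounds for 17hr at 37 C, 5% CO2. Caspase-3/7 activity then measured by Caspase-Glo 3/7 luminescence after 30min at room temperature.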

[15] = biological target: Nuclear receptor subfamily 1 group I member 2 (Homo sapiens) (UniProt O75469); experiment: Human pregnane X receptor (PXR) small molecule agonists, qHTS assay (AID 1346982); also: nearly all actives have a fitted effect of over 35% in size
Summary of the method: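 Luminescence (ONE-Glo, 30 min RT) after 24 hr compound exposure of PXR-Luc HepG2 cells; cells rested 5 hr post-plating in 5% charcoal-stripped FBS medium.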

[16] = biological target: Acetylcholinesterase (Homo sapiens) (UniProt P22303); experiment: Acetylcholinesterase (AChE) small molecule antagonists: colormetric cell-based qHTS assay (AID 1347395; calls by dose curve; also: nearly all actives have a fitted effect of over 30% in size)
Summary of the method: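 SH-SY5Y cells, plated overnight at 37 C, were exposed to compounds for 30 min at 37 C and 5% CO2. Acetylthiocholine plus DTNB was then added, and thiocholine from endogenous AChE was quantified colorimetrically after 90 min at 37 C.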

[17] = biological target: Nuclear receptor subfamily 1 group I member 2 (Rattus norvegicus) (UniProt Q9R1A7); experiment: Rat pregnane X receptor (rPXR) activation by small molecules, qHTS assay (AID 1346983); settings: rPXR luciferase reporter cells, One-Glo luminescence, 24 h; stronger effect = higher value; also: nearly all actives have a fitted effect of over 20% in size
Summary of the method: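 Cell-based rPXR activation assay: rPXR cells, 2,000 per well, rested 5hr at 37 C, then exposed to compounds in DMSO for 24 hr at 37 C. Luciferase activity read by One-Glo luminescence after 30 min at room temperature.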

[18] = biological target: Nuclear receptor subfamily 1 group I member 2 (Homo sapiens) (UniProt O75469); experiment: CYP3A4 induction through human pregnane X receptor (PXR) by small molecules, qHTS assay (AID 1346984); also: nearly all actives have a fitted effect of over 40% in size
Summary of the method: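 DPX-2 reporter cells; 24h cpd, 37C; Luciferin-IPA 3uM final x3h; One-Glo 30 min RT; lumi read.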

[19] = biological target: Nuclear receptor subfamily 1 group I member 2 (Homo sapiens) (UniProt O75469); experiment: Human pregnane X receptor (PXR) activation by small molecules, qHTS assay (AID 1346985); also: nearly all actives have a fitted effect of over 40% in size
Summary of the method: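 DPX-2 cells (HepG2 co-transfected with a PXR response element and a CYP3A4-promoter luciferase construct) were seeded at 2,000 per well, rested 5 hr at 37C, then exposed to DMSO-dissolved compounds for 24 hr. Activation was read as luciferase luminescence.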

[20] = Caspase-3/7 induction in HepG2 cells by small molecules, qHTS cell viability counter screen (AID 1346981); also: series mostly up to about 92 µM; nearly all actives have a fitted effect of over 30% in size
Summary of the method: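 Counter screen for cytotoxicity: HepG2 exposed 16 hr to compounds, then CellTiter-Fluor viability signal (fluorescence, 1 hr reagent incubation).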
% is scaled to controls: 0 for no effect and ±100 for the full control effect.

Progesterone receptor (Homo sapiens), sequence (P06401 whole entry, looked up): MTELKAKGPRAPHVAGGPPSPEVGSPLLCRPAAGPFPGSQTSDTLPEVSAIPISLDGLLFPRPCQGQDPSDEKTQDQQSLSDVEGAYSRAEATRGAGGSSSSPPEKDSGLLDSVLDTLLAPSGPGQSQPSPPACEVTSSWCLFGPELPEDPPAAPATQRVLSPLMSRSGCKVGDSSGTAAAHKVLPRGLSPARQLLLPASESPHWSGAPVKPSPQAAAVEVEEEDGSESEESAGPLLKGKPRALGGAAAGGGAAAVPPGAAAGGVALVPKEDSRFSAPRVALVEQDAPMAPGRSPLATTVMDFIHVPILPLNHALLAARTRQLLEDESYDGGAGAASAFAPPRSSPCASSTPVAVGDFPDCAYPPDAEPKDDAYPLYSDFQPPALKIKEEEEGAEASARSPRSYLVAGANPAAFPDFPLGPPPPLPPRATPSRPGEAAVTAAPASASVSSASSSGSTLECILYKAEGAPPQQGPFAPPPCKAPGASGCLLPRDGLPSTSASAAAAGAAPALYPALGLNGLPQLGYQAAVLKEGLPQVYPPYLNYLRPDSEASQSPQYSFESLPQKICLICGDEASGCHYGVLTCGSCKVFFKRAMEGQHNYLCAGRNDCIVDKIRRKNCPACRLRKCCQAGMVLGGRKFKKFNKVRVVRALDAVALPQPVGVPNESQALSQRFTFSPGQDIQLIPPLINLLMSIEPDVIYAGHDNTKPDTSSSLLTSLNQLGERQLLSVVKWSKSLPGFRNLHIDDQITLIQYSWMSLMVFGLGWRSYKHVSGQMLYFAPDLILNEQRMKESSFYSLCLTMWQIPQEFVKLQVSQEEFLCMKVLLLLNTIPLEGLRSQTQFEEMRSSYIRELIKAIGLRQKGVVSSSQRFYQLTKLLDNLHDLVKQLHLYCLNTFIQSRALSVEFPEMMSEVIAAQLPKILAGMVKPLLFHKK
Nuclear receptor subfamily 1 group I member 2 (Homo sapiens), sequence (O75469 whole entry, looked up): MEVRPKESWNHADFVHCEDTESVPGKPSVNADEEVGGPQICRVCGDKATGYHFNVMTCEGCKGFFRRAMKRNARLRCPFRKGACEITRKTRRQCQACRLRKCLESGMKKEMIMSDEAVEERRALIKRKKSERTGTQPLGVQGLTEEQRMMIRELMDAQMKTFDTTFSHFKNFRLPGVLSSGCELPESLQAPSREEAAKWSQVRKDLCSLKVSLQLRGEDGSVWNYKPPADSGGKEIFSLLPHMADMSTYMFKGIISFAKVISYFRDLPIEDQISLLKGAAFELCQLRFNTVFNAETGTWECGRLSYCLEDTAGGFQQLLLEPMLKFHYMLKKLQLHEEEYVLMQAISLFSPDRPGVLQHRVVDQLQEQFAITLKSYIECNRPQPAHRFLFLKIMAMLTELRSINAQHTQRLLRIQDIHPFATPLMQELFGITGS
Acetylcholinesterase (Homo sapiens), sequence (P22303 whole entry, looked up): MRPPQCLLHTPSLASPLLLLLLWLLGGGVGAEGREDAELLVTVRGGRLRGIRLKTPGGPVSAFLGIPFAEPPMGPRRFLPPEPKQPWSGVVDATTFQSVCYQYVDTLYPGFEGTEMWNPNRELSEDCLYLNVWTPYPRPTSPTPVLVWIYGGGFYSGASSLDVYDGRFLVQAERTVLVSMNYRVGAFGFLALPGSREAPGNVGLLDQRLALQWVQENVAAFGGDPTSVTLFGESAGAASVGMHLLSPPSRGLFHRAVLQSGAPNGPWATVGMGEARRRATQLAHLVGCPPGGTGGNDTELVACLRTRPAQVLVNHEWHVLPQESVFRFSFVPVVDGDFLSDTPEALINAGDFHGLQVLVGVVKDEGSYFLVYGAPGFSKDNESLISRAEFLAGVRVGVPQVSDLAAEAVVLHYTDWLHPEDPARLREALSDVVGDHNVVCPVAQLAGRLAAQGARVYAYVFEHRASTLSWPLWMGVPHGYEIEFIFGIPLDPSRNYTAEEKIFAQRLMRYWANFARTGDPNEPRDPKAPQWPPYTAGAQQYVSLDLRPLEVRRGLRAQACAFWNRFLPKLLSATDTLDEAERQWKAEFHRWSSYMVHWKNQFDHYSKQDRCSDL
Thyrotropin-releasing hormone receptor (Homo sapiens), sequence (P34981 whole entry, looked up): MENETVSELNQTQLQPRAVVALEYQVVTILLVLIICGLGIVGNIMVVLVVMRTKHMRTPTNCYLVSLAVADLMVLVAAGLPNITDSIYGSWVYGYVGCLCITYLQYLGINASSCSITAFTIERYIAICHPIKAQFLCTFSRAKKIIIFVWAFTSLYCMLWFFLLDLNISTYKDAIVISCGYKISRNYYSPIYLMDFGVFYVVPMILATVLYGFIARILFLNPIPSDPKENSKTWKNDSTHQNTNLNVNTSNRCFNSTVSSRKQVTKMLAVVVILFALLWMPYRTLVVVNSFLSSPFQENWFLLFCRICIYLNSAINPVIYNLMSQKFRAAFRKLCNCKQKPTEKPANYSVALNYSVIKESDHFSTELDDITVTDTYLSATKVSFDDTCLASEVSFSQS
Nuclear receptor subfamily 1 group I member 2 (Rattus norvegicus), sequence (Q9R1A7 whole entry, looked up): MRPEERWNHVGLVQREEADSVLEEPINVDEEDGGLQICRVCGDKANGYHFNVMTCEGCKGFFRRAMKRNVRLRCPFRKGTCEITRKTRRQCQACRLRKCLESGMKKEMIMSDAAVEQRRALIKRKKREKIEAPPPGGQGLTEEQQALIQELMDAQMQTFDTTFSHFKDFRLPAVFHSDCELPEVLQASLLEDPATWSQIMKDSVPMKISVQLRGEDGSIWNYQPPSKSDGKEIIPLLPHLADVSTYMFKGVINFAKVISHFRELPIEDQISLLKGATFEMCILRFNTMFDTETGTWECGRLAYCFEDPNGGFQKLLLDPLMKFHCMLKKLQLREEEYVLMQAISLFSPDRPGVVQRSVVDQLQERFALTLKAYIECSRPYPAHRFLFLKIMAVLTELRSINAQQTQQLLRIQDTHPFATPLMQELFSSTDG

O=C(O)CBr
inactive: Potency [1] | Potency [2] | Potency [3] | Potency [4] | Potency [5] | outcome [6] | Potency [7] | outcome [8] | Potency [9] | outcome [10] | Potency [11] | outcome [12] | Potency [13] | outcome [14] | Potency [15] | Potency [16]

CCC(C(N)=O)N1CCCC1=O (configuration not stated)
inactive: Potency [1] | Potency [2] | Potency [3] | Potency [4] | Potency [5] | outcome [6] | Potency [7] | outcome [8] | Potency [9] | outcome [10] | Potency [11] | outcome [12] | Potency [13] | outcome [14] | Potency [15] | max activation [17] 4.65% | Potency [18] | Potency [19] | Potency [16]

ClCCCCl
inactive: Potency [1] | Potency [2] | Potency [3] | Potency [4] | Potency [5] | outcome [6] | Potency [7] | outcome [8] | Potency [9] | outcome [10] | Potency [11] | outcome [12] | Potency [13] | outcome [14] | Potency [20] | Potency [15] | Potency [16]

CC(=NC#N)N(C)Cc1ccc(Cl)nc1
inactive: Potency [1] | Potency [2] | Potency [3] | Potency [4] | Potency [5] | outcome [6] | Potency [7] | outcome [8] | Potency [9] | outcome [10] | outcome [12] | Potency [13] | outcome [14] | Potency [20] | Potency [15]

Clc1nc(Cl)nc(Nc2ccccc2Cl)n1
inactive: Potency [1] | Potency [2] | Potency [3] | Potency [4] | Potency [5] | outcome [6] | Potency [7] | outcome [8] | Potency [9] | outcome [10] | Potency [11] | outcome [12] | Potency [13] | outcome [14] | Potency [20] | Potency [16]

CCC(=O)c1ccc(Cl)cc1
inactive: Potency [1] | Potency [2] | Potency [3] | Potency [4] | Potency [5] | outcome [6] | Potency [7] | outcome [8] | Potency [9] | outcome [10] | Potency [11] | outcome [12] | Potency [13] | outcome [14] | Potency [20] | Potency [15] | Potency [16]

CCCCCCCCBr
inactive: Potency [1] | Potency [2] | Potency [3] | Potency [4] | Potency [5] | outcome [6] | Potency [7] | outcome [8] | Potency [9] | outcome [10] | Potency [11] | outcome [12] | Potency [13] | outcome [14] | Potency [20] | Potency [16]

CCSC(=O)Cl
inactive: Potency [1] | Potency [2] | Potency [3] | Potency [4] | Potency [5] | outcome [6] | Potency [7] | outcome [8] | Potency [9] | outcome [10] | Potency [11] | outcome [12] | Potency [13] | outcome [14] | Potency [20] | Potency [16]
